Laboratory results taken from PubChem BioAssay (NCI).
Compounds without any hit were thinned out: in the full panel of roughly 79,000, 15% have a hit. Rule as the data show it: active = growth inhibition above about 70%; inactive = the rest.

How the values were obtained:
[1] = NCI Yeast Anticancer Drug Screen. Data for the rad50 strain (AID 155);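 also: 0% = growth of vehicle-only cultures of the same strain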; conditions: S. cerevisiae rad50 strain growth inhibition; at 50.0 µM; stronger effect = higher value
Summary of the method: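 Vehicle-treated cultures provide the reference for the growth inhibition reported for compound-exposed, repair-deficient yeast.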

[2] = NCI Yeast Anticancer Drug Screen. Data for the mec2-1 strain (AID 157); conditions: S. cerevisiae mec2-1 strain, at 50.0 µM, stronger effect = higher value
Summary of the method: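 mec2-1 yeast strain, carrying an alteration in DNA damage repair or cell cycle control, was exposed to compounds; growth inhibition was measured relative to vehicle-treated controls.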

[3] = NCI Yeast Anticancer Drug Screen. Data for the sgs1 mgt1 strain (AID 161);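 also: 0% = growth of cultures given vehicle only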; conditions: S. cerevisiae sgs1 mgt1 strain, at 50.0 µM, stronger effect = higher value
Summary of the method: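 Percent growth inhibition was derived by comparing compound-exposed mutant yeast with vehicle-exposed cultures. The strain carries alterations in DNA damage repair.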

[4] = NCI Yeast Anticancer Drug Screen. Data for the cln2 rad14 strain (AID 165);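 also: 0% = growth equal to vehicle treated cultures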; conditions: S. cerevisiae cln2 rad14 strain, at 50.0 µM, stronger effect = higher value
Summary of the method: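 Yeast carrying cln2 and rad14 alterations (cell cycle control and DNA damage repair) were exposed to compounds. Growth inhibition was measured against vehicle-treated controls.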

[5] = NCI Yeast Anticancer Drug Screen. Data for the bub3 strain (AID 167); conditions: S. cerevisiae bub3 mutant strain, at 50.0 µM, stronger effect = higher value
Summary of the method: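 Mutant yeast screening strain plus compound; vehicle-treated cultures serve as the 0% inhibition reference.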

[6] = NCI Yeast Anticancer Drug Screen. Data for the mlh1 rad18 strain (AID 175); conditions: S. cerevisiae mlh1 rad18 strain growth inhibition; at 50.0 µM; stronger effect = higher value
Summary of the method: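 Growth inhibition of the yeast strain was measured after compound exposure and expressed relative to vehicle-treated controls. The strain carries defined defects in DNA damage repair.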

Measured: growth inhibition

O=C1CCCC(c2ccccc2)O1 (configuration not stated)
inactive: [1] -3.1% | [2] -14.2% | [3] 5.2% | [4] -67.5% | [5] -27.4% | [6] 14.7%

O=C(C1C2C=CC(C2)C1C(=O)N1CCCCC1)N1CCCCC1 (configuration not stated)
inactive: [1] 2.5% | [2] 25.4% | [3] 13.2% | [4] -1.8% | [5] 12.3% | [6] 11.5%

COc1ccc(NC(=O)NCc2cccc(Cl)c2)cc1
inactive: [1] 2.6% | [2] 35.4% | [3] 32% | [4] -8.4% | [5] -9.15% | [6] 44.1%

NC(=O)c1cc[cH-]c1.[Fe+2].c1cc[cH-]c1
inactive: [1] -10.1% | [2] 9% | [3] -4.75% | [4] -2.05% | [5] 5.35% | [6] 12.9%

CC(=O)Nc1nnc(SCc2ccccc2)s1
inactive: [1] 9% | [2] 6.35% | [3] -4.4% | [4] -10% | [5] 3.4% | [6] -20.6%

O=CC(O)CO (configuration not stated)
inactive: [1] 10.4% | [2] 9.5% | [3] 11.9% | [4] 3.95% | [5] 8.65% | [6] -5.2%

CC(C)=CCC/C(C)=C/CC/C(C)=C/C1CCC(=O)C1(C)C (configuration not stated)
inactive: [1] 5% | [2] -38.4% | [3] -43.2% | [4] -16.6% | [5] -33.3% | [6] -8.35%

Brc1ccccc2cc(-c3ccccc3)nc1-2
inactive: [1] 54.9% | [2] 30.5% | [3] 34.5% | [4] 19.9% | [5] 37.2% | [6] -7%

OCCCc1nc2ccccc2[nH]1
inactive: [1] -10.3% | [2] -21.8% | [3] -15.1% | [4] 8.85% | [5] -17.7% | [6] 11.1%

Cc1cccnc1NCc1ccccn1
inactive: [1] 3.1% | [2] -0.9% | [3] 15.1% | [4] 4.35% | [5] 1.75% | [6] 3.35%

O=C1c2ccccc2C(=O)N1Cl
inactive: [1] 8.7% | [2] -4.75% | [3] -37.1% | [4] -0.05% | [5] 2.2% | [6] -5.75%

CC(NC(C)c1ccccc1)c1ccccc1 (configuration not stated)
inactive: [1] 6.05% | [2] 0.05% | [3] -5.6% | [4] -7.3% | [5] 3.3% | [6] -1.35%

Cc1c(C(=N)N)oc2ccccc12
inactive: [1] 6.3% | [2] 0.05% | [3] 0.4% | [4] -31.5% | [5] -4.15% | [6] 3.95%

CN(C)CCCNCc1c[nH]c(=O)[nH]c1=O
inactive: [1] -4.75% | [2] 6.55% | [3] -9.9% | [4] -7.4% | [5] -4.85% | [6] -25.9%

O=c1[nH]nc(-c2ccc3c(c2)Cc2ccccc2-3)c2ccccc12
inactive: [1] 12.8% | [2] -0.15% | [3] -23.9% | [4] -1.95% | [5] 10.3% | [6] 17.5%

O=c1[nH]c2ccc(Cl)cc2[nH]c1=O
inactive: [1] -7.05% | [2] 5% | [3] -10.5% | [4] 0.3% | [5] -1.45% | [6] 0.9%

O=C1CC(=C=Nc2ccccc2)C(=O)N1c1ccccc1
inactive: [1] 3.6% | [2] 3.85% | [3] 1.7% | [4] -33.5% | [5] -2.2% | [6] 19.8%

CCCCCCC(O)CCCCCC
inactive: [1] 27.4% | [2] -16.4% | [3] 26.4% | [4] -24.6% | [5] 21.5% | [6] -12.3%

O=C(O)C(O)c1c[nH]c2ccccc12 (configuration not stated)
inactive: [1] -4.85% | [2] -2.3% | [3] -26.6% | [4] -1.25% | [5] -11.4% | [6] -29.3%

CNCCS(=O)(=O)O
inactive: [1] 13.9% | [2] -3.05% | [3] 1.7% | [4] -6.3% | [5] 13.6% | [6] 9.25%

CN(CCCn1ccnc1[N+](=O)[O-])CCCn1ccnc1[N+](=O)[O-]
inactive: [1] -28.1% | [2] -12.6% | [3] -0.35% | [4] 3.85% | [5] -5.05% | [6] 11.6%

Cn1ncc2c(Nc3cc(Cl)ccc3Cl)ncnc21
inactive: [1] -3.05% | [2] -1.9% | [3] 4.35% | [4] -52.8% | [5] 3.7% | [6] -1.95%

CC(C)(C)N/N=C(\C(=O)Nc1cccc(Cl)c1)C1C(=O)Nc2ccccc2S1=O (configuration not stated)
inactive: [1] -31.1% | [2] -43.8% | [3] -24.6% | [4] 10.7% | [5] -11.2% | [6] 8.75%

O=C(/C=C/c1ccc(O)c(O)c1)c1ccc(O)cc1O
inactive: [1] -26.5% | [2] -27.9% | [3] -24.2% | [4] 4.05% | [5] -40.6% | [6] -38.9%

Cc1ccc(N(C(=O)Nc2ccccc2)C2=NCC(C)S2)cc1C (configuration not stated)
inactive: [1] -29.5% | [2] -17.9% | [3] -37.4% | [4] 2.5% | [5] 39.3% | [6] -39.6%

Cc1cc(=O)c(CO)n[nH]1
inactive: [1] 8.75% | [2] 15.2% | [3] 3.7% | [4] 6.8% | [5] 3.45% | [6] 19.5%

N#Cc1c(-c2ccccc2)cc(-c2ccc(N)cc2)[nH]c1=O
inactive: [1] 26.5% | [2] 3.65% | [3] 13.2% | [4] 33.4% | [5] 11.6% | [6] 20.3%

CC1=C(c2ccccc2)CON(c2ccccc2)C1
inactive: [1] -9.3% | [2] -15.1% | [3] -9.2% | [4] -5.4% | [5] 14.8% | [6] -9.2%

O=[N+]([O-])c1ccc(O)c(N=Cc2ccc(C=Nc3cc([N+](=O)[O-])ccc3O)cc2)c1
inactive: [1] -24.9% | [2] -19.8% | [3] -13.8% | [4] 1.2% | [5] -5.1% | [6] -17.6%

CCOC(=O)N1CCNCCN(C(=O)OCC)CCNCC1
inactive: [1] -3.95% | [2] 2.3% | [3] -4.3% | [4] 0.7% | [5] -4.5% | [6] 24.1%

O=C1CCC(N2C(=O)c3ccccc3C2=O)C(=O)O1 (configuration not stated)
inactive: [1] -21.9% | [2] -5.45% | [3] -0.95% | [4] -38% | [5] 8.5% | [6] -12.9%

CC(C)(C)CC(C)(C)c1cc2c(O)c(c1)Cc1cc(C(C)(C)CC(C)(C)C)cc(c1O)Cc1cc(C(C)(C)CC(C)(C)C)cc(c1O)Cc1cc(C(C)(C)CC(C)(C)C)cc(c1O)Cc1cc(C(C)(C)CC(C)(C)C)cc(c1O)Cc1cc(C(C)(C)CC(C)(C)C)cc(c1O)C2
inactive: [1] 7.4% | [2] 3.05% | [3] 18.4% | [4] 18.9% | [5] 4.95% | [6] 9.55%

CC(C)n1cnc2c(=O)[nH]c(=O)[nH]c21
inactive: [1] -9.55% | [2] -4.55% | [3] 9.25% | [4] -39.8% | [5] -5.2% | [6] 2.9%

CC(=O)OC(C)C(=O)C1c2cccc(O)c2C(=O)c2c(O)cc(C)cc21 (configuration not stated)
inactive: [1] 35.6% | [2] 19.1% | [3] 19.9% | [4] 31.4% | [5] 23.9% | [6] 26.6%

O=C1c2ccccc2C(=O)N1CC1CC(S(=O)(=O)c2ccccc2)=NO1 (configuration not stated)
inactive: [1] -1.8% | [2] -15.2% | [3] -0.4% | [4] -0.4% | [5] -7.6% | [6] 5%

COC(=O)C1=C(O)c2cc(-c3ccccc3)c(-c3ccccc3)c(C#N)c2NC(=O)C1
inactive: [1] 32.5% | [2] 23.9% | [3] 12.9% | [4] 11.1% | [5] -4.25% | [6] 30.4%

CCOC1OC(C2COC(=S)O2)C(O)C1O (configuration not stated)
inactive: [1] 9.35% | [2] -2.15% | [3] 7.85% | [4] -4.1% | [5] -0.15% | [6] 13.6%
